FBPA coupling cs: qHTS Assay for Inhibitors of Fructose-1,6-bisphosphate Aldolase from Giardia Lamblia: Coupling assay counterscreen | coupling enzyme system counterscreen, AmpLite Red fluorescence | activity change, negative = inhibition, % at 58.2 µM, hits read low | 290,000 compounds, 0.67% hits; in the data active means activity change below about -30%
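Compounds tested against the coupling enzymes alone at 57.5 uM final; readout was AmpLite Red fluorescence (525/598 nm) after 20 min at RT.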
Sfp inh: qHTS Assay for Inhibitors of Bacillus subtilis Sfp phosphopantetheinyl transferase (PPTase) | 4'-phosphopantetheinyl transferase ffp (Bacillus subtilis), Q9F4F7 | Biochemical Sfp PPTase activity, qHTS | Potency, µM, inactives show largest response in the series, negative = inhibition, actives largely listed as inhibitors | 310,000 compounds, 3.5% hits;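 further: the enzyme is Sfp with the accession as filed and its product quenches rhodamine fluorescence; potency means the concentration at half of the fitted maximal effect; 0% = enzyme reaction without inhibitor and -100% = no enzyme wells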
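With Hepes-Na pH 7.6 buffer containing 10 mM MgCl2, Sfp (15 nM) modified BHQ-2-YbbR (12.5 uM) using rhodamine-CoA (5 uM). Two reads 30 minutes apart at 525/598 nm yielded each well's rate.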
Tau fibril ThT: qHTS for Inhibitors of Tau Fibril Formation, Thioflavin T Binding; Potency, µM (doses to about 57.4 µM), for the others: at the top dose activity, negative = inhibition, actives largely listed as inhibitors; AID 1460, 2008; Microtubule-associated protein tau (Homo sapiens), P10636; 270,000 compounds, 2.1% hits; recombinant tau K18 P301L, heparin-induced fibrillization, ThT fluorescence; further: potency means the concentration at half of the fitted maximal effect; nearly all actives have a fitted effect of over 55% in size
Target sequence (P10636 561-689 P618L limits assumed): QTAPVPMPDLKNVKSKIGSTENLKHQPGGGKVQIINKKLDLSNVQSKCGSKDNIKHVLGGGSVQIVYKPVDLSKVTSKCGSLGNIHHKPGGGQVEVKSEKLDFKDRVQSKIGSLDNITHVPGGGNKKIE
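Heparin-induced fibrillization of the P301L-mutant K18 repeat-domain fragment of human tau was followed by ThT binding in quantitative high-throughput format.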
JMJD2E inh: qHTS Assay for Inhibitors of Human Jumonji Domain Containing 2E (JMJD2E); JMJD2E catalytic domain, FDH-coupled NADH fluorescence (FDH is formaldehyde dehydrogenase); Potency, µM (doses to about 57.1 µM), for the others: at the top dose activity change, negative = inhibition, hits mostly inhibitors; 230,000 compounds, 1.6% hits; AID 2147, 2009; active means well fitted inhibition curve with a large enough effect, not every such curve was filed as active; inconclusive means small, poorly fitted or top-dose-only effect, or another doubt; inactive means no such curve, though single readings can be large or run the other way;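 further: potency means the concentration at half of the fitted maximal effect; 0% = wells with enzyme and -100% = buffer wells without enzyme; nearly all actives have a fitted effect of over 50% in size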
Target sequence (B2RXH2 1-337 limits assumed): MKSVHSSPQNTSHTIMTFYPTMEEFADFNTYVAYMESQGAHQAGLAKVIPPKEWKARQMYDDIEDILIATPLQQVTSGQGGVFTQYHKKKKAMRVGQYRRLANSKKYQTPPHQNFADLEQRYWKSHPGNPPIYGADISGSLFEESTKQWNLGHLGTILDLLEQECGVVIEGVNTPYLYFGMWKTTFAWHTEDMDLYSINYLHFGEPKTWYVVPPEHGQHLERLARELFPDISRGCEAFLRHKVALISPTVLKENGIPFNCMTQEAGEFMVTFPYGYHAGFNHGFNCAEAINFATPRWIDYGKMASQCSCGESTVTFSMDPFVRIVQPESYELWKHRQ
Tau fibril FP: qHTS for Inhibitors of Tau Fibril Formation, Fluorescence Polarization | Microtubule-associated protein tau (Homo sapiens), P10636 | K18 P301L tau heparin fibrillization, Alexa594 FP, 6 h | 280,000 compounds, 0.39% hits | Potency, µM (series often up to 57.7 µM), for the others: top-dose activity, negative = inhibition, usual class: inhibitors; further: potency means the concentration at half of the fitted maximal effect; nearly all actives have a fitted effect of over 55% in size
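Human tau K18 […] P301L fragment, 15 uM unlabeled plus 0.24 uM Alexa 594-labeled tau (final), with compound and 20 uM heparin in 100 mM sodium acetate pH 7; 6 hr at 37 C, then Alexa 594 FP read.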
Tau fluor cs: Counterscreen qHTS for Inhibitors of Tau Fibril Formation, Fluorescence Polarization | Potency, µM (doses to about 57.7 µM), for the others: at the top dose activity change, negative = decrease | AID 1463, 2008 | tau K18 P301L (four-repeat tau fragment) Alexa594 fluorescence, heparin fibrillization | 280,000 compounds, 0.93% hits; further: potency means the concentration at half of the fitted maximal effect; nearly all actives have a fitted effect of over 55% in size
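Human K18 P301L tau (15 uM unlabeled plus 0.24 uM Alexa 594-labeled, final) in 100 mM sodium acetate pH 7 was mixed with compound and 20 uM heparin and incubated 6 hr at 37 C.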
An asterisk follows results filed as active; u = inconclusive; x = not tested or not shown; ! = a repeat was not active; [ ] = another dose, or the depositor's remark. Only some compounds are listed: those with a hit (about 5.3% of all), similar ones and a draw of the others. Unless noted, the call rests on the fitted dose curve; in most records, active means well fitted curve in the direction sought with a large enough effect; inconclusive means small, poorly fitted or top-dose-only effect, or another doubt; inactive means no such curve, though single readings can be large; an effect the other way counts as inactive or inconclusive. Unless noted, on the % scale 0 is the no-effect control and ±100 the full control effect.

SMILES	FBPA coupling cs	Sfp inh	Tau fibril ThT	JMJD2E inh	Tau fibril FP	Tau fluor cs
CN(C)c1ccc2c(O)cc(=O)n(C)c2c1	-36.8*	-28.7%	25.1µM*	u	22.4µM*	-27.0%
O=[N+]([O-])c1ccc(-c2cc(-c3ccc(Cl)cc3)n[nH]2)cc1	-0.1	-19.6%	1.12µM*	-0.9%	6.2%	u
Cc1cc(N2CCN(C)CC2)nc2ccc(NC(=O)c3ccccc3F)cc12	1.1	17.9%	u	3.4%	-1.7%	u
COC(=O)c1nnc(SC)nc1C(=O)OC	-1.4	-12.2%	-4.2%	0.2%	1.5%	-3.6%
Cc1ccc(OCCC(=O)N2CCN(c3ccc(O)cc3)CC2)cc1	-4.4	56.2µM*	u	-26.3%	-4.1%	-27.6%
Cc1ccc(NC(=O)Nc2ccc3nc(N4CCN(C)CC4)cc(C)c3c2)cc1C	x	x	8.91µM*	x	3.3%	4.47µM*[quencher]
CCN1CCc2c(sc(N)c2C#N)C1	-18.4	-17.6%	u	u	-8.9%	-8.9%
O=C(O)C/C(=C\c1ccc(N2CCOCC2)c([N+](=O)[O-])c1)c1nc2ccccc2s1	1.5	-8.9%	14.1µM*	-8.5%	-2.5%	-13.0%
COc1cc([N+](=O)[O-])cc(/C=N/NC(=O)C(O)(c2ccccc2)c2ccccc2)c1O	-0.5	0.0%	x	x	x	x
O=c1cc(CSc2nnc(NC3CCCCC3)s2)nc2sccn12	-6.9	15.7%	-11.5%	-7.9%	-3.6%	-9.1%
COc1cc2nc(N(C)CCCNC(=O)[C@@H]3CCCO3)nc(N)c2cc1OC	-15.6	-20.6%	x	u	x	x
CS(=O)(=O)N(CC(=O)NCCSc1ccccc1)c1cc(C(F)(F)F)ccc1Cl	x	x	-5.1%	x	-7.3%	-23.0%
Cc1nc2ccccc2nc1N/N=C/c1ccc(O)cc1	-1.0	-12.1%	14.1µM*	u	11.7%	u
COc1ccc(-c2nc(SCC(=O)NCc3nc4ccccc4n3C)n3[nH]c(=O)cc3n2)cc1	x	x	-14.4%	x	-7.7%	-13.3%
CC(C)COc1cccc(C(=O)Nc2ccc(S(=O)(=O)N3CCOCC3)cc2)c1	-1.9	26.9%	-8.1%	4.4%	-15.7%	u
COc1cccc(NC2=Nc3cccc4cccc2c34)c1	-7.9	6.6%	11.2µM*	-1.3%	15.5%	u
Cn1c(NNC(=O)c2cccc3ccccc23)cc(=O)n(C)c1=O	-12.7	10.5%	u	2.4%	-2.4%	-12.8%
Cc1nc2sccn2c1-c1csc(NCc2ccccc2)n1	-4.4	-16.0%	u	-18.6%	-13.4%	u
CCCCCCCCCCCC(=O)OCC(O)C1OCC(O)C1O (centres undefined)	x	11.3%	x	x	x	x
CC(=O)Oc1cc2c3c(c1)/C(=C1/SC(=S)NC1=O)C(=O)N3C(C)(C)C=C2C	-18.1	35.5µM*	7.08µM*	-12.3%	u	7.08µM*[quencher]
Cc1ccc2cc3c(N)nn(C(=O)c4cccc(F)c4)c3nc2c1	x	x	-11.9%	x	4.3%	-16.3%
COc1ccc(C2CC(c3ccccc3)Oc3ccc(C(C)(C)C)cc32)cc1 (centres undefined)	-1.5	-9.7%	x	x	x	x
Cc1nc2cc3nc(C)sc3cc2s1	-6.6	39.8µM*	u	-7.0%	-2.9%	-9.1%
CC1(C)c2ccccc2N2CC(=O)NC21/C=C/c1ccco1 (centres undefined)	2.6	3.16µM*	u	-20.8%	u	u
CS(=O)(=O)N1CCC[C@@]2(CCN(C(=O)Nc3cccc(C#N)c3)C2)C1	-0.4	22.3%	x	x	x	x
SMILES	FBPA coupling cs	Sfp inh	Tau fibril ThT	JMJD2E inh	Tau fibril FP	Tau fluor cs
NS(=O)(=O)c1ccc(NC(=O)c2cccc3ccccc23)cc1	-0.3	6.0%	x	x	x	x
COc1ccc(-c2coc3cc(O)cc(O)c3c2=O)cc1	0.5	50.1µM*!	u	u	u	u
Cc1ccc(C)c(CSc2cn(CC(=O)N3CCCC3)c3ccccc23)c1	x	x	u	x	-7.5%	-26.6%
O=C(N/N=C/c1c[nH]c2ccccc12)c1cc(Br)ccc1O	-2.0	11.5%	x	x	x	x
COCCCN=C1NN=C(c2cc(C)n(-c3ccccc3)c2C)CS1	0.1	-21.5%	-1.2%	-5.2%	-4.5%	-5.2%
O=C(/C=C/c1cccc(F)c1)c1ccc(N2CCOCC2)cc1	0.6	-13.3%	12.6µM*	6.8%	1.5%	u
Cc1ccc(NC(=O)Cn2c(=O)n(Cc3nc(-c4ccccc4)no3)c(=O)c3ccccc32)cc1C	x	x	21.8%	x	u	-21.4%
CC1=C(C(=O)Nc2cccnc2)C(c2cccc(Br)c2)n2nc(SCc3ccccc3)nc2N1 (centres undefined)	x	x	-16.3%	x	-14.0%	-29.6%
CN(C)c1ccc(N=Cc2nc(-c3ccccc3)oc2OC(=O)c2cccc(Cl)c2)cc1	1.0	u	7.94µM*	3.0%	u	u
CCNC(=S)N(Cc1ccco1)Cc1cc2cc(OCC)ccc2[nH]c1=O	0.6	10µM*	-6.8%	-118.3%	-6.5%	-14.5%
COc1cccc(C(=O)NCCc2csc3nc(-c4ccccc4F)nn23)c1OC	x	x	-0.9%	x	-6.3%	-6.7%
CCOc1ccc(Cl)cc1/C=N/NC(=O)CNC(=O)c1ccccc1	-37.9*	17.2%	-5.8%	u	-3.5%	-9.1%

Screening results from PubChem.
